Assay results as given in PubChem BioAssay.
Active and inactive are the calls of the source. Unless noted, the rule behind the calls is not given here.

How the values were obtained:
[1] = compounds binding Alexa647 anti-His antibody – biochemical, small-molecule microarray, 635 nm fluorescence, artefact control for SMM control protein annotation, primary screen (AID 1128); conditions: higher = more signal;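 note: score merges feature fluorescence with signal-to-noise for each printed compound spot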
[2] = tested on: Human papillomavirus type 1a E7 protein (residues 1-88); experiment: HPV1a E7 small-molecule binders, primary screen, biochemical, small-molecule microarray, residues 1-88, 635 nm (AID 1129); conditions: small-molecule microarray binding, fluorescence 635 nm; higher = more signal
[3] = biological target: Focal adhesion kinase 1 (Homo sapiens) (UniProt Q05397); experiment: PTK2 protein binding on printed compound slides – biochemical, small-molecule microarray, 635/667 nm fluorescence, BSA, DTT, primary screen (AID 1130); conditions: 635 nm fluorescence, higher = more signal;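 note: composite of spot emission at 667 nm and signal to noise over triplicate slides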
Focal adhesion kinase 1 (Homo sapiens), sequence (Q05397 whole entry, looked up): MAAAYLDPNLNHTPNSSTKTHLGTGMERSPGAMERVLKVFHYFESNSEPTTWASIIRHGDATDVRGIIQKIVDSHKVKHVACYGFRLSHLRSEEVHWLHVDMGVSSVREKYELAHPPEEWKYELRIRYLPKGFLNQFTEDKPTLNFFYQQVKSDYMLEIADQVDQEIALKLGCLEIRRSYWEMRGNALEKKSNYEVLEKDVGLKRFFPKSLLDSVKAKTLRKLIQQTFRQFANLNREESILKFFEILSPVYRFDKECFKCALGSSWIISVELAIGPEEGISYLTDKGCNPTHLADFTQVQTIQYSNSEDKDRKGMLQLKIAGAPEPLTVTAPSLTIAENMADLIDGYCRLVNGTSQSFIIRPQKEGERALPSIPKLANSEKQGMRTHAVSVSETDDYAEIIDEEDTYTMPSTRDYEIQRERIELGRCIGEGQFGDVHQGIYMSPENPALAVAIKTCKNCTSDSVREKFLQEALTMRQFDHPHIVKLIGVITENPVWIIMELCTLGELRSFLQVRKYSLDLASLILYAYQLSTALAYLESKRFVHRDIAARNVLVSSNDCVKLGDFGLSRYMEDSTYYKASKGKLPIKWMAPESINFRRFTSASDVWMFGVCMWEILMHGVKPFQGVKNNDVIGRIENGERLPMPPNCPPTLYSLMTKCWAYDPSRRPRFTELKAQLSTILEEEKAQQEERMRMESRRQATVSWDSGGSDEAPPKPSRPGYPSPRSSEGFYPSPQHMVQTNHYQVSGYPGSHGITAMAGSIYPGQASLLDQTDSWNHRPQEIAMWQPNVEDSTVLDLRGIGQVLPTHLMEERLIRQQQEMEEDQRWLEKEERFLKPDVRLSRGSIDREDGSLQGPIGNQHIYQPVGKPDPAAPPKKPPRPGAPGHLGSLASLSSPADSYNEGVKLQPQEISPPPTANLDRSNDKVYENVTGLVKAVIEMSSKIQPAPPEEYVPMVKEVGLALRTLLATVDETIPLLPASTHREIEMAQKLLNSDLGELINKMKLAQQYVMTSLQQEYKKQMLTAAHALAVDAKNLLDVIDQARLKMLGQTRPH

[4] = tested on: Fibrinogen (Alexa647-labelled); experiment: Alexa647-fibrinogen binding to printed small molecules – biochemical, small-molecule microarray, 635/667 nm fluorescence, artefact control for SMM control-protein annotation, profiling panel (AID 1131); conditions: fibrinogen-A647 binding fluorescence, higher = more signal;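 note: z-score merges 667 nm fluorescence with per-spot signal-to-noise over triplicate slides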
[5] = biological target: Follistatin (Homo sapiens) (UniProt P19883); experiment: FST protein binding to printed compounds – biochemical, small-molecule microarray, 635/667 nm fluorescence, primary screen (AID 1132); conditions: 635 nm fluorescence, higher = more signal
Follistatin (Homo sapiens), sequence (P19883 whole entry, looked up): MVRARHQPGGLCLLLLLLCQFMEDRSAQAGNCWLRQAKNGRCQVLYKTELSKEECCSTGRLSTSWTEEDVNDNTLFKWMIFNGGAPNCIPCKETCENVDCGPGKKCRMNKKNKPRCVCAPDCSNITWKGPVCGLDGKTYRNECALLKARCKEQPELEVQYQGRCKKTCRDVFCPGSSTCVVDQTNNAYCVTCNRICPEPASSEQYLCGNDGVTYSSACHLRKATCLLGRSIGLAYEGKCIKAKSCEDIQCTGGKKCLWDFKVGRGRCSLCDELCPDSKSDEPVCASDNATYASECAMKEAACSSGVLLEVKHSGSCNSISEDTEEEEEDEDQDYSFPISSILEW

[6] = biological target: Fibroblast growth factor 2 (Homo sapiens) (UniProt P09038); experiment: basic fibroblast growth factor binding to printed compounds – biochemical, small-molecule microarray, 635/667 nm fluorescence, primary screen (AID 1133); conditions: FGF2, fluorescence 635/667, higher = more signal
Fibroblast growth factor 2 (Homo sapiens), sequence (P09038 whole entry, looked up): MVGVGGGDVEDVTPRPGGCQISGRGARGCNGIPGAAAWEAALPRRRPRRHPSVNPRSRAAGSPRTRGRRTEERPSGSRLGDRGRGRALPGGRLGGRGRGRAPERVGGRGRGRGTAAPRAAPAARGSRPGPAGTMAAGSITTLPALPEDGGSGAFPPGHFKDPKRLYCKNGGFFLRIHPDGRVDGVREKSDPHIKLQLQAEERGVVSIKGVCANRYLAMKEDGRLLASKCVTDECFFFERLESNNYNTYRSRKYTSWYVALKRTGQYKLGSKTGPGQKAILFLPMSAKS

[7] = JC-1 mitochondrial potential readout, lung cancer cells – cell-based, A549, JC-1 fluorescence, basal, 24 h, 100 nL, profiling panel (AID 1138); conditions: higher = more signal;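 note: A549 lung adenocarcinoma cells under basal conditions with no added stimulus; test concentration not given here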
Lefty1 = Lefty1 protein binding to printed compounds – biochemical, small-molecule microarray, 635/667 nm fluorescence, primary screen (AID 1139); conditions: fluorescence 635/667, higher = more signal
[8] = tested on: wheat germ agglutinin (Triticum aestivum), Alexa647-labelled; experiment: Alexa647-WGA lectin binding to printed small molecules – biochemical, small-molecule microarray, 635/667 nm fluorescence, artefact control for SMM control-protein annotation, profiling panel (AID 1140); conditions: WGA-A647 binding, 635 nm fluorescence, higher = more signal;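 note: score merges 667 nm feature emission with signal to noise over triplicate slides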
[9] = biological target: Luciferin 4-monooxygenase (Photinus pyralis) (UniProt P08659); experiment: inhibition of purified Photinus pyralis luciferase – biochemical, luminescence, purified enzyme, 2006 set, primary screen (AID 1141); conditions: purified firefly luciferase, SteadyGlo luminescence, 30 min; higher = more signal, called active from +8 up or from −8 down;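 note: cell-free assay with purified firefly luciferase at 100 ng per well in PBS; test concentration not given here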
Luciferin 4-monooxygenase (Photinus pyralis), sequence (P08659 whole entry, looked up): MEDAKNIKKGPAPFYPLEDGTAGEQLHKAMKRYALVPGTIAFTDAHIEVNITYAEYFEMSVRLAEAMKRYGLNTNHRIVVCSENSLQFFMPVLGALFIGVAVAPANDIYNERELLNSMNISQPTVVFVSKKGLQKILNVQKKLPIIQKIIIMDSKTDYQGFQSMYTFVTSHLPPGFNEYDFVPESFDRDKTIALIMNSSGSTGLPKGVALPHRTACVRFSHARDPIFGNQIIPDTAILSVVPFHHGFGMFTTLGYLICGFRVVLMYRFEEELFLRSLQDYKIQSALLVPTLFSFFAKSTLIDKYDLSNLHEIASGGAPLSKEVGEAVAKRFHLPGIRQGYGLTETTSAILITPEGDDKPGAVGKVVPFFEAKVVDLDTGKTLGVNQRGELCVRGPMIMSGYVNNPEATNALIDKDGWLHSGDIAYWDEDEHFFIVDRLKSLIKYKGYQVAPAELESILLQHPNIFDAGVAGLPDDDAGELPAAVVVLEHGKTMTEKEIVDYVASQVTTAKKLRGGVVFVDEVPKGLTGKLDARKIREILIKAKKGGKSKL

[10] = tested on: Wnt5a (protein binding on small-molecule microarray); experiment: small molecules binding Wnt5a protein – biophysical, small-molecule microarray, 635/667 nm fluorescence, primary screen (AID 1142); conditions: 635 nm fluorescence, higher = more signal;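 note: fluorescence read at 667 nm with signal to noise per printed feature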
[11] = ATP-based viability of Huh7 replicon cells – cell-based, CellTiter-Glo luminescence, basal, 48 h, cytotoxicity control for HCV replication inhibitor project, primary screen (AID 1143); conditions: higher = more signal, called active from +8 up or from −8 down;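 note: Huh7 hepatoma cells carrying a hepatitis C replication reporter with no stimulus; test concentration not given here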
[12] = Pseudomonas biofilm growth suppression – PAO1 strain, BacTiter-Glo luminescence, LB-PBS, primary screen (AID 1144); conditions: P. aeruginosa PAO1 biofilm, 12 h, higher = more signal
[13] = basal CRE-LacZ reporter activity in PC12 – cell-based, unstimulated, primary screen (AID 1145); conditions: no forskolin, luminescence, 4.5 h, higher = more signal, called active from +8 up or from −8 down
[14] = forskolin-driven CRE-LacZ activity in PC12 – cell-based, CRE-LacZ reporter, forskolin-stimulated, primary screen (AID 1146); conditions: luminescence, 4.5 h, higher = more signal, called active from +8 up or from −8 down;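 note: PC12 cells with 6xCRE LacZ reporter stimulated by forskolin 10 µM; beta-galactosidase reporter signal reflecting CREB driven transcription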
[15] = biological target: Streptavidin (Streptomyces avidinii) (UniProt P22629); experiment: compounds binding control protein streptavidin – biophysical, small-molecule microarray, 635/667 nm fluorescence, artefact control for SMM compound annotation, primary screen (AID 1147); conditions: higher = more signal;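 note: signal reflects streptavidin binding to arrayed compounds as a control protein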
Streptavidin (Streptomyces avidinii), sequence (P22629 whole entry, looked up): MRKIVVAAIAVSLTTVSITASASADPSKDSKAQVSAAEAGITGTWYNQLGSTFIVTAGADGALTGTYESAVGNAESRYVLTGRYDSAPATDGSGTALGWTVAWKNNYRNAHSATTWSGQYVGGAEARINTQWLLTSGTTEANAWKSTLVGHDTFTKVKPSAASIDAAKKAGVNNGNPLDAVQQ

[16] = probe aInhba binding on compound microarray – biochemical, small-molecule microarray, 635/667 nm fluorescence, primary screen (AID 1148); conditions: higher = more signal;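 note: score merges 667nm spot fluorescence with signal-to-noise for antibody binding to printed compounds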
Torsin-1A (Homo sapiens) [17] = biological target: Torsin-1A (Homo sapiens) (UniProt O14656); experiment: TOR1A wild-type binding on microarray – cell lysate, small-molecule microarray, lysate, 635/667 nm, primary screen (AID 1149); conditions: COS7 hTOR1A-WT lysate, 635 nm fluorescence, higher = more signal
Torsin-1A (Homo sapiens), sequence (O14656 whole entry, looked up): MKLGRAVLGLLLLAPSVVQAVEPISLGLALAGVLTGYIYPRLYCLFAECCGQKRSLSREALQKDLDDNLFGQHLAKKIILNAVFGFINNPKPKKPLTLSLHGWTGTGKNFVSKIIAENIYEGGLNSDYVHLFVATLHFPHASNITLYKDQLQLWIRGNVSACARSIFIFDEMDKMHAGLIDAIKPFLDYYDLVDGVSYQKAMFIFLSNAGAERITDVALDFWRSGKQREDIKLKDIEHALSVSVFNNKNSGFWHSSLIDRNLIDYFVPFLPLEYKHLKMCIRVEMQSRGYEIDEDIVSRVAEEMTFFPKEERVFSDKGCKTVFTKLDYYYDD

Torsin-1A (Homo sapiens) [18] = biological target: Torsin-1A (Homo sapiens) (UniProt O14656); experiment: torsin A mutant lysate binding on microarrays – cell lysate, small-molecule microarray, COS7 lysate, 635/667 nm fluorescence, primary screen (AID 1150); conditions: COS7 hTOR1A mutant lysate, 635 nm fluorescence, higher = more signal;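 note: score pools 667 nm emission and signal to noise measuring lysate protein binding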
[19] = tested on: Sonic hedgehog protein (Shh); experiment: Sonic hedgehog microarray binding compounds – biochemical, small-molecule microarray, 635/667 nm fluorescence, primary screen (AID 1151); conditions: 635 nm fluorescence, higher = more signal;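 note: Shh protein binding to compounds spotted on small-molecule microarray slides; score combines spot fluorescence intensity with signal-to-noise across triplicate slides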

SMILES | composite z-score [1] | composite z-score [2] | composite z-score [3] | composite z-score [4] | composite z-score [5] | composite z-score [6] | z-score [7] | composite z-score (Lefty1) | composite z-score [8] | z-score [9] | composite z-score [10] | z-score [11] | z-score [12] | z-score [13] | z-score [14] | composite z-score [15] | composite z-score [16] | composite z-score (Torsin-1A (Homo sapiens) [17]) | composite z-score (Torsin-1A (Homo sapiens) [18]) | composite z-score [19]
CC(CCN1CCCc2nc(C)c(C)cc21)=NO[C@H](C)c1cn([C@H](CO)Cc2ccccc2)nn1 | 0.906 | 0.474 | 0.402 | 0.166 | 0.564 | 0.559 | -0.776 | 0.931 | 0.108 | 0.0837 (inactive) | 0.22 | -0.535 (inactive) | 0.13 (inactive) | 2.77 (inactive) | -0.245 (inactive) | -0.0592 | 0.0487 | 1 | 0.25 | 1.04
CC(=O)OC[C@H]1O[C@@H](ON=C(C)CCN2CCCCc3nc(C)c(C)cc32)[C@H](OC(C)=O)[C@@H](OC(C)=O)[C@@H]1OC(C)=O | 0.914 | 0.329 | -0.0665 | 0.736 | 0.89 | 1.14 | -0.66 | 1.17 | 0.162 | 0.949 (inactive) | 0.752 | -2.39 (inactive) | 0.0375 (inactive) | 2.32 (inactive) | -0.494 (inactive) | -0.452 | 0.144 | 0.987 | 1.12 | 1.64
COC(=O)CC=C[C@@H](C)[C@@H](C=NOC(C)CN1CCCc2nc(C)c(C)cc21)NS(=O)(=O)c1ccc(C)cc1 (stereo not given in full) | 2.64 | 0.549 | 0.299 | 0.451 | 0.789 | 0.533 | 0.835 | 0.765 | 0.11 | 0.679 (inactive) | 0.448 | -0.214 (inactive) | 1.42 (inactive) | 0.0013 (inactive) | 0.541 (inactive) | -0.176 | 0.0982 | 0.308 | 0.309 | 0.791
CC(CCN1CCCc2nc(C)c(C)cc21)=NO[C@@H](C)c1cn([C@H](CO)Cc2ccccc2)nn1 | 0.14 | 0.0974 | 0.338 | 0.279 | 0.764 | 0.957 | -0.088 | 0.671 | 0.152 | -0.224 (inactive) | 0.0241 | -0.0864 (inactive) | 0.0842 (inactive) | -1.21 (inactive) | -0.82 (inactive) | 0.525 | 0.153 | 0.639 | 0.686 | 0.71
C[C@H]1CC[C@@H](C(=O)O)N[C@@H]1c1cccc(N2CCCC2=O)c1 | -0.0817 | 0.675 | -0.0555 | 0.25 | 0.412 | 0.229 | 1.21 | 0.132 | -0.368 | -1.21 (inactive) | 0.0767 | 0.0659 (inactive) | -0.43 (inactive) | -0.437 (inactive) | -1.1 (inactive) | -0.0712 | -0.134 | 0.203 | 0.286 | 0.189
CC(C)=CCCC(C)=CCON=C1C[C@@H](O)[C@@H](O)[C@@H]2[C@@H]3C(=O)N(C4CCCCC4)C(=O)[C@@H]3CC[C@H]12 | 0.857 | 0.573 | 1.12 | 0.573 | 1.06 | 1.25 | 0.292 | 1.48 | -0.0924 | -0.0223 (inactive) | 0.342 | -2.76 (inactive) | 0.419 (inactive) | -0.38 (inactive) | -0.306 (inactive) | 0.12 | -0.15 | 0.46 | 0.159 | 1.01
COc1ccc(COC(=O)NN=C2C[C@@H](O)[C@@H](O)[C@@H]3[C@@H]4C(=O)N(c5cccc(Oc6ccccc6)c5)C(=O)[C@@H]4CC[C@H]23)cc1 | 0.362 | -0.476 | 0.407 | 0.744 | -0.355 | -0.603 | -0.593 | -0.258 | 0.916 | 0.911 (inactive) | -0.142 | -3.56 (inactive) | 0.111 (inactive) | -0.293 (inactive) | 0.505 (inactive) | 0.993 | -0.0375 | -0.135 | -0.144 | -1.44
COC(=O)[C@@H]1CC[C@H](C)[C@@H](c2ccc(C)cc2)N1C(=O)c1ccc(C=NOC[C@@H](O)[C@H]2O[C@@H]3OC(C)(C)O[C@@H]3[C@H]2O)cc1 | 0.266 | 1.03 | 0.158 | 0.953 | 0.49 | 0.63 | -1.78 | 0.367 | 0.506 | -0.297 (inactive) | 0.0258 | 0.48 (inactive) | -0.0399 (inactive) | 9.08 (active) | 0.413 (inactive) | 0.54 | 0.31 | 0.215 | 0.277 | 0.241
CCN(CC)CC(O)CN1CCCCc2nc(C)c(C)cc21 (stereo not given) | 1 | 0.546 | -0.0492 | 0.0982 | 0.355 | 0.639 | 1.09 | 0.516 | 0.944 | -1.12 (inactive) | 0.0321 | -1.1 (inactive) | -1.67 (inactive) | -0.161 (inactive) | -0.71 (inactive) | 0.551 | -0.183 | 0.57 | 0.029 | 0.261
COCCNC(=O)OCC1CCCC2(CC(OC(=O)NCc3cccc4ccccc34)CC(CCC(=O)N[C@@H](C)C(=O)OC)O2)O1 (stereo not given in full) | 0.522 | 1.13 | -0.208 | 0.912 | 0.728 | 1.04 | 0.609 | 0.42 | 0.598 | 0.396 (inactive) | 0.278 | -0.862 (inactive) | -0.496 (inactive) | 0.376 (inactive) | 1.47 (inactive) | 0.403 | -0.157 | 0.413 | 0.41 | 0.971
